Only some compounds are listed: those with a hit (about 19% of all), similar ones and a draw of the others.
IL-1B inflam inh = qHTS for Inhibitors of Inflammasome Signaling: IL-1-beta AlphaLISA Primary Screen; activity change, % at 57.5 µM; THP-1 LPS/ATP IL-1B secretion, AlphaLISA, 16 h; active compounds read low; 4.7% of 360,000 active; in the data active = activity change below about -50%; inconclusive = mostly about -30% to -49%
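THP-1 cells pretreated 1 hr with compounds (up to 57.5 uM final), then stimulated with LPS (250 ng/mL final) plus ATP (1.25 mM final); secreted IL-1B measured by AlphaLISA after 16 hr, decreased signal indicating inhibition.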
HepG2 tox = qHTS for Inhibitors of TGF-b: Cytotox Counterscreen; HepG2 CAGA-GFP viability, ATP luminescence, 18 h; AID 588856, 2011; Potency, µM (series often up to 46.1 µM), actives largely listed as cytotoxic; 0.76% of 410,000 active
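CellTiter-Glo luminescence gave cytotoxicity after 18 hours at 37 degrees C. The cells were HepG2 CAGA-GFP in 1% FBS DMEM, stimulated with 500 pg/mL TGF-beta after compound addition. %Activity was normalised to no-cell wells (complete cell-killing) and DMSO (no toxicity), and curves were fitted and classified.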
ASM inhibitor = Inhibitors of Secretory Acid Sphingomyelinase (S-ASM): qHTS; AID 504937, 2011; placental ASM, HMU-PC fluorogenic substrate, 60 min; Potency, µM (titrated, usually from 57.5 µM), most hits filed as inhibitors; 0.006% of 340,000 active
Target sequence (P17405 47-631 limits assumed): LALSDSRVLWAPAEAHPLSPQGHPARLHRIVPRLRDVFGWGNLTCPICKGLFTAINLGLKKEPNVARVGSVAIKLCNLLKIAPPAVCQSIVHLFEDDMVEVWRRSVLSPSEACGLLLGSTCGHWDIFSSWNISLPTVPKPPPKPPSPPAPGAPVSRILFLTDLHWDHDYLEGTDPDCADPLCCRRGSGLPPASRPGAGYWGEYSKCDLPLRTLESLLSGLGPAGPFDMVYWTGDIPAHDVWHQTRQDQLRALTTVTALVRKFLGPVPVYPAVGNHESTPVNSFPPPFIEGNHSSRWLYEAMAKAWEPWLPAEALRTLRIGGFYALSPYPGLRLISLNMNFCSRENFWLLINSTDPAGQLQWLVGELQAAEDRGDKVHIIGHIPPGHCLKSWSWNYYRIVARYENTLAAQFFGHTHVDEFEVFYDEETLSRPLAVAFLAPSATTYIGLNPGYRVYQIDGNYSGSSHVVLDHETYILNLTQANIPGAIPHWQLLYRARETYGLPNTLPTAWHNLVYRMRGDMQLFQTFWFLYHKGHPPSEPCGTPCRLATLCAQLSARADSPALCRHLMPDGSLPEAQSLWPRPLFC
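HMU-PC0 cleavage (9 uM final) by human placental ASM, 60 min at 37 °C following 10 min compound exposure at RT; stopped at pH 10, fluorescence Ex 386/Em 447 nm.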
TDP1 cell noCPT = qHTS for Inhibitors of human tyrosyl-DNA phosphodiesterase 1 (TDP1): qHTS in cells in absence of CPT | AID 686978, 2013 | 15% of 420,000 active | DT40 Tdp1-/- hTDP1 cells, no CPT, ATP luminescence, 48 h | Potency, µM (doses to about 46.2 µM), actives largely listed as inhibitors; also: nearly all actives have a fitted effect of over 55% in size
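Stably hTDP1-transfected Tdp1-null chicken DT40 cells were treated with library compounds minus camptothecin and grown for at least 48 hr at 37 °C, after which cellular ATP was quantified by luminescence.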
TDP1 cell CPT = qHTS for Inhibitors of human tyrosyl-DNA phosphodiesterase 1 (TDP1): qHTS in cells in presence of CPT. chicken DT40 Tdp1-/-;hTDP1 cells + 20 nM CPT, ATP luminescence, 48 h. Potency, µM (series often up to 46.2 µM), hits mostly inhibitors. 12% of 420,000 active; also: nearly all actives have a fitted effect of over 55% in size
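Cell growth measured by CellTiter-Glo luminescence after a minimum 48 h, 37 C compound exposure with 20 nM CPT in Tdp1-knockout DT40 cells stably expressing hTDP1, seeded 400/well; qHTS titration format.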
TGFb SMAD3 inh = qHTS for Inhibitors of TGF-b; 1.2% of 410,000 active; Potency, µM (series often up to 46.1 µM), hits mostly inhibitors; HepG2 CAGA-GFP TGF-b/SMAD3 reporter, GFP fluorescence, 18 h; TGF-beta stimulated, 500 pg/mL final; also: nearly all actives have a fitted effect of over 65% in size
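First, reporter cells (HEPG2 CAGA-GFP) rested 2 h at 37 degrees C. Next, compounds were pinned in and TGF-beta added to 500 pg/mL final. After 18 h, GFP was imaged per cell and summed per well.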
Hits are given with their value; 0 = inactive; ? = inconclusive; - = no result given. Unless noted, calls follow the shape of the dose curve; as a rule, active = well fitted curve in the direction sought with a large enough effect; inconclusive = small, poorly fitted or top-dose-only effect, or another doubt; inactive = no such curve, though single readings can be large; an effect the other way counts as inactive or inconclusive.

SMILES | IL-1B inflam inh | HepG2 tox | ASM inhibitor | TDP1 cell noCPT | TDP1 cell CPT | TGFb SMAD3 inh
CN(CCC(=O)Nc1ccc(Cl)cc1)Cc1ccccc1 | 0 | 0 | 0 | ? | 0 | 0
CCCCCc1cc(OC)cc2c1C(=O)OC(C)(C)O2 | 0 | 0 | 0 | ? | 0 | 0
Cc1c(N2C(=O)C3C4C=CC(C4)C3C2=O)c(=O)n(-c2ccccc2)n1C (centres undefined) | 0 | 0 | 0 | 0 | 0 | 0
Nc1c(S(=O)(=O)c2cccs2)c2nc3ccccc3nc2n1Cc1cccs1 | 0 | 0 | 0 | ? | ? | 0
CC1CCCCN1CCCNC(=O)Cn1ncc2c3ccccc3n(C)c2c1=O (centres undefined) | - | 0 | - | 0 | 0 | 0
CCOC(=O)c1sc2cccc(F)c2c1S(=O)(=O)N1CCN(c2cccc(Cl)c2)CC1 | - | 0 | - | ? | ? | 0
O=C(NC1CCS(=O)(=O)C1)/C(=C/c1ccco1)NC(=O)c1ccccc1 (centres undefined) | 0 | 0 | 0 | 0 | 0 | 0
CCCCCCSc1cccc(-c2nc3cc(C)ccn3c2NC2CCCCC2)c1 | -73.9 | 0 | 0 | 16.4µM | 20.6µM | ?
COCCNC(=O)Cn1cc(/C=C(\C#N)C(=O)NC2CCCC2)c2ccccc21 | 0 | 0 | 0 | ? | 0 | 0
C/C(=N/NC(=O)CSc1nc2ccccc2n1C)c1ccco1 | 0 | 0 | 0 | 0 | 0 | 0
COC(=O)c1ccc(/C=N\NC(=O)CC(=O)NCCc2ccccc2)cc1 | 0 | 0 | 0 | 13µM | 0 | 0
Brc1ccc(-c2c[n+]3c(n2-c2ccccc2)SCC3)cc1 | - | 0 | 0 | 5.8µM | 5.8µM | 0
COC(C/C=C/C(=O)[C@H](C)OCc1ccccc1)OC | 0 | 0 | 0 | 7.3µM | 5.2µM | ?
COc1ccc(NC(=O)c2cc(-c3cc(F)ccc3OC)n[nH]2)cc1OC | 0 | 0 | - | 23µM | 21µM | 0
CCCCN(C=O)c1c(CC)nc2c(OCc3ccc(S(C)(=O)=O)cc3)cccn12 | 0 | 0 | - | ? | 0 | 0
CCOC(=O)/C=C/S(=O)(=O)c1ccc(NC(C)=O)cc1 | -95 | 2µM | 0 | 2.1µM | 1.3µM | ?
CC[C@H](C)[C@H]1O[C@]2(CC[C@@H]1C)C[C@@H]1C[C@@H](C/C=C(\C)[C@@H](O[C@H]3C[C@H](OC)[C@@H](O[C@H]4C[C@H](OC)[C@@H](O)[C@H](C)O4)[C@H](C)O3)[C@@H](C)/C=C/C=C3\CO[C@@H]4[C@H](O)C(C)=C[C@@H](C(=O)O1)[C@]34O)O2 | - | - | - | ? | 11µM | -
O=c1cc(-c2ccccc2)[nH]c2cc(Cl)ccc12 | 0 | 0 | 0 | 0.73µM | 0.46µM | 0
CCOC(=O)c1c(C)[nH]c(C)c1S(=O)(=O)N1CCCC(C(=O)N2CCN(c3ccccc3F)CC2)C1 (centres undefined) | - | 0 | - | ? | ? | 0
CCSc1nnc(NC(=O)c2cc(=O)c3cc(C)ccc3o2)s1 | - | 0 | - | 0 | 0 | 0

Source: PubChem
